Measured values: PubChem BioAssay AID901 (National Center for Advancing Translational Sciences (NCATS), 2007)
The campaign covered roughly 120,000 compounds. Fewer than 10 were called active. Another 4% or so got no clear call; they are omitted. The call rests on the fitted dose curve; in most records, active means well fitted curve in the direction sought with a large enough effect in the signal ratio (not every such curve was filed as active); inconclusive means small, poorly fitted or top-dose-only effect, or a change in a side signal; inactive means no such curve, though single readings can be large or run the other way; the % refers to the signal ratio. These entries were drawn from the full list.

molecular target: Inositol monophosphatase 1 (Rattus norvegicus) (UniProt P97697); assay: qHTS Assay for Identifying the Cell-Membrane Permeable IMPase Inhibitors; settings: CHO-M1 cells, HTRF TR-FRET ratio; series mostly up to 46.1 µM;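 further: higher means more IMPase inhibition seen as more IP1 and lower FRET ratio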
Sequence (P97697 whole entry, looked up): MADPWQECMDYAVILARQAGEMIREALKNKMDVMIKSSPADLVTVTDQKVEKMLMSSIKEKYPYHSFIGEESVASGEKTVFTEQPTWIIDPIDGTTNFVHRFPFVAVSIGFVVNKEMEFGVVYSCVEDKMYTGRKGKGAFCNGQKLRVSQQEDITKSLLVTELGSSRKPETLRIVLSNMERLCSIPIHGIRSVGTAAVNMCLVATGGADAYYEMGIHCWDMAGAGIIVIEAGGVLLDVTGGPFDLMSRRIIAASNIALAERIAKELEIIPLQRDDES
Excerpt: NCGC IMPase Assay Overview
Lithium has been widely used for the treatment of bipolar disorder. But lithium has a narrow therapeutic index and it can cause side effects such as thirst, weight gain, tremor, polyuria and memory problems. Although the mechanism for lithium action in treatment of bipolar disorder is still not fully understood, inhibition of inositol monophosphatase (IMPase) and the subsequent depletion of the inositol pool in living cells have been implicated as the primary therapeutic benefit of lithium therapy. Therefore, a selective IMPase inhibitor with reduced side effects might be a good drug candidate to replace lithium for the treatment of bipolar disorder. Several IMPase inhibitors have been discovered previously. However, they are not suitable for therapeutic use because of their poor cell membrane penetrability or oral bioavailability; the development of new cell-permeable IMPase inhibitors is needed.
IMPase catalyzes the hydrolysis of inositol-1-phosphate (IP1) to release free inositol. Binding of an agonist to a Gq coupled GPCR results in the activation of PLC, which hydrolyzes the PIP2 to form inositol-1,4,5-trisphosphate (IP3) and diacyl glycerol (DAG). While DAG activates protein kinase C (PKC), IP3 triggers the elevation of intracellular free Ca2+. The IP3 is very rapidly inactivated by hydrolysis to IP2, IP1 and then inositol by a series of enzymes including IMPase. Free inositols are used for synthesis of PI and thus start another inositol cycle.
To identify new cell-permeable IMPase inhibitors, we developed a cell-based IMPase assay in which the cytosolic IP1 is measured by a time-resolved fluorescence resonance energy transfer (TR-FRET) assay. In this assay, an IP1 specific antibody is used to detect the labeled IP1 tracer. When the cell lysate contains the elevated IP1 due to the inhibition of IMPase, the TR-FRET between the labeled antibody and IP1 tracer is disrupted resulting in a reduction in the total signal. Since the TR-FRET is used, this cell-based assay is a homogenous assay without cell wash and medium change that is suitable for assay miniaturization and HTS.
NCGC IMPase Assay Protocol Summary
A Chinese hamster ovary (CHO) cell line stably expressing the M1 receptor (CHO-M1) was obtained from ATCC and maintained in F-12 Kaighn's media (Invitrogen, Carlsbad, CA, 21127) supplemented with 10 % FBS, 100 units/ml penicillin, 100 ug/ml streptomycin and 250 ug/ml geneticin at 37C, 5% CO2 in a humidified atmosphere. Before the assay, aliquots of cells were frozen and stored at -135C. The assay was performed in 1536-well format. Data are reported for both the ratio of the two emission wavelengths, and also for the component 'donor' channel, Em2=620. […] AC50 values were determined from concentration-response data modeled with the standard Hill equation.
IMPase 1536-well assay protocol:
(1) Plate 4 ul/well (2000 cells) of cell suspension from frozen CHO-M1 Cells in white, tissue culture treated 1536-well plates that are cultured at 37C, 5 % CO2 for 16 to 30 hours.
(2) Add 23 nl/well of compound in DMSO solution. The final titration for each compound was between 0.6 nM and 46 uM.
(3) Add 1 ul of carbachol (50 uM in stimulation buffer containing10mM HEPES, 1mM CaCl2, 0.5 mM MgCl2, 4.2 mM KCl, 146 mM NaCl, 5.5 mM glucose, 50mM LiCl, pH 7.4.
(4) Incubation at 37C, 5 % CO2 for 30 min.
(5) Add 1 ul/well of d2-conjugated IP1 (d2-IP1) and 1 ul/well of Eu+ cryptate conjugated anti-IP1 antibody (Eu+-Ab) prepared in the cell lysis buffer, both from the IP-One kit (Cisbio, MA).
(6) Incubate at room temperature for 10 minutes.
(7) Detect the assay plate (Ex = 320, Em1 =665 and Em2 620) in a ViewLux plate reader.
inositol monophosphatase, IMPase, IMPase inhibitor, lithium, bipolar disorder, IP-One, HTRF, qHTS, NIH roadmap, NCGC
Note: In the gene ID and protein GI references for this assay, rat IMPase is referenced instead of hampster as hamster accession numbers were not available.

outcome, inactive:
COC(=O)c1cc(NC(=O)CCS(=O)(=O)c2cc(Br)cc3c2N(C(=O)C2CC2)CC3)cc(C(=O)OC)c1, COc1ccccc1CN(C)C(=O)C1(c2ccc(Cl)cc2)CC1, COc1ccc(OC)c(NC(=O)C2CCN(S(=O)(=O)c3ccc(C)cc3)CC2)c1, COc1cc(/C=N/NC(=O)CCc2n[nH]c(=O)[nH]c2=O)ccc1O, CCCCSc1ncnc2c1sc1nc(N3CCOCC3)c3c(c12)CCCC3, Cc1c(Cl)c([N+](=O)[O-])nn1CCCC(=O)NC(C)c1ccccc1 (stereo unspecified), Cc1cc(C)cc(OCC(=O)Nc2c(C(=O)c3ccccc3)oc3ccccc23)c1, CCN(Cc1ccccc1)Cc1c(O)ccc2c(=O)c(-c3ccc(Cl)cc3Cl)coc12, Cn1c(=O)c2c(ncn2CC(=O)Nc2cccc(C(F)(F)F)c2)n(C)c1=O, CSCCC(NC(=O)c1cc([N+](=O)[O-])cc([N+](=O)[O-])c1)c1nc2ccccc2[nH]1 (stereo unspecified), CCOc1cc(NC(=S)NCCCOC)c(OCC)cc1NC(=O)c1ccco1, O=C(CN1CCc2ccccc21)NC(c1ccccc1)c1ccccc1, CCOC(=O)CC(NC(=O)C1c2ccccc2Oc2ccccc21)c1ccc(C)cc1 (stereo unspecified), O=C(COC(=O)CSc1nnc(-c2ccc(Cl)cc2)o1)Nc1cc(Cl)cc(Cl)c1, Cc1ccc(-c2nnc(Nc3ccc(OCC(N)=O)cc3)c3ccccc23)cc1S(=O)(=O)NCC1CCCO1 (stereo unspecified), CCOC(=O)c1ccc(-c2ccc(/C=C(\C#N)C(=O)Nc3ccc(OCC)cc3)o2)cc1, Cc1ccc(-n2c(SCC(=O)N3c4ccccc4Sc4ccccc43)nnc2-c2ccncc2)cc1, CCn1c2ccccc2c2cc(CN3CCN(Cc4cccc(Cl)c4)CC3)ccc21, O=C(Cc1ccc(Cl)cc1)Nc1ccc2nn(-c3ccc(Cl)cc3)nc2c1, CCNC(=S)N1CCC(c2nc3cc(C)c(C)cc3[nH]2)CC1, Cc1cc(Cl)ccc1OCC(=O)N(Cc1ccc(N(C)C)cc1)C1CCS(=O)(=O)C1 (stereo unspecified), CCNS(=O)(=O)c1ccc(NC(=O)CSc2nc(-c3ccco3)cc(C(F)(F)F)n2)cc1, N#C/C(=C\c1cccc(F)c1)c1nc(-c2cc3c(ccc4ccccc43)oc2=O)cs1, Cc1ccc(N2CC(c3nnc(Cc4ccccc4Cl)o3)CC2=O)cc1 (stereo unspecified), Cc1ccc(C(=O)Nc2nc(-c3ccccc3)ns2)cc1, Cc1ccc(-n2c3nc(=O)[nH]c(=O)c-3cc3c(Cl)cccc32)cc1, COC(=O)c1c(C)oc2ccc(N(C(=O)Oc3ccccc3)S(=O)(=O)c3ccccc3)cc12, CCC(C(=O)OCC(=O)Nc1c(Cl)cc(Cl)cc1Cl)c1ccccc1 (stereo unspecified), CCn1c(=O)c(=O)n(CC)c2cc(N3CCCCC3)c(NC(=O)c3ccc(Cl)cc3)cc21, COc1ccc(NC(=O)Cn2c(=O)n(Cc3ccc(C(=O)NCc4ccccc4Cl)cc3)c(=O)c3ccccc32)cc1, CC1=Nc2cc(C(=O)N3CCC(C)CC3)ccc2Sc2ccc(Cl)cc21, COCCNC(=O)c1ccc2c(c1)N=C(C)c1cc(C)ccc1S2, Cc1cccc(C)c1OCC(=O)NC(Cc1c[nH]c2ccccc12)C(=O)O (stereo unspecified), COc1ccc(-c2csc3ncnc(Oc4ccc5c(C)cc(=O)oc5c4)c23)cc1, CC(C)(C)C(=O)NC(NC(=S)Nc1ccc(S(N)(=O)=O)cc1)C(Cl)(Cl)Cl (stereo unspecified), CCOC(=O)c1cnc2ccc(F)cc2c1Nc1ccc2c(c1)OCCO2, COc1ccc(CNC(=O)CCCn2nc(C)c([N+](=O)[O-])c2C)cc1, Cc1cc[n+](-c2[nH]c(=O)sc2/C=N/NC(=O)c2ccccc2[O-])cc1C, COc1ccc(-c2noc(CCC(=O)N(C)c3ccccc3C)n2)cc1, CCOC(=O)c1c(C)n(S(=O)(=O)c2ccc(C)cc2C)c2ccc(NS(=O)(=O)c3ccc(C)cc3C)cc12, CCC1CCCCN1C(=S)Nc1ccc(SC(F)F)cc1 (stereo unspecified)
